Active and inactive are the calls of the source.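 Rule for the calls: active = fluorescence slope higher than the sample average by over 3 SD (cut at about -0.22 in these data, passing the limit was not always enough); inactive = the rest.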
These molecules were tested against Voltage-gated potassium channel subunit beta-2 (Rattus norvegicus) (UniProt P62483) (assay: inhibitors of rat Kvbeta2 reductase activity – biochemical, NADPH fluorescence, primary screen (AID 622;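 note: slope of raw intensity against log time taken from 70 to 1610 s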)). Conditions: recombinant KvBeta, 4-cyanobenzaldehyde reduction, at 10 µM, hits give high values.
Chain of Voltage-gated potassium channel subunit beta-2 (Rattus norvegicus) (P62483 whole entry, looked up): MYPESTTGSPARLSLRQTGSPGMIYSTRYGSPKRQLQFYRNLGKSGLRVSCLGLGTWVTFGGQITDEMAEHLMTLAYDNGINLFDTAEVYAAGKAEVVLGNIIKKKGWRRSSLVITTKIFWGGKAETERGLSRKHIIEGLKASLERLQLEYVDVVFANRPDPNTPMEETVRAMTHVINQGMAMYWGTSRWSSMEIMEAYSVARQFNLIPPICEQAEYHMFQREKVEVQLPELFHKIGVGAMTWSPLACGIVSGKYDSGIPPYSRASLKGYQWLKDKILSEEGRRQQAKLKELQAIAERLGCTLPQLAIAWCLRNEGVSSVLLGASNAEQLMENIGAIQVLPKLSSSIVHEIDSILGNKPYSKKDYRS

Fluorescence slope, inactive:
CN(C)C(=O)Oc1ccc[n+](C)c1 -0.448, CCCOc1ccc2nc(NC(=O)OC)[nH]c2c1 -0.47, OC(CCN1CCCCC1)(c1ccccc1)C1CCCCC1 (stereo not given) -0.528, O=c1c(O)c(-c2ccc(O)cc2O)oc2cc(O)cc(O)c12 -0.439, COC(=O)Nc1nc2ccc(C(=O)c3ccccc3)cc2[nH]1 -0.437, CCc1cccc2c3c([nH]c12)C(CC)(CC(=O)O)OCC3 (stereo not given) -0.442, C[N+](C)(C)CCCCCCCCCC[N+](C)(C)C -0.47, O=C(c1ccc(F)cc1)C1CCN(CCn2c(=O)[nH]c3ccccc3c2=O)CC1 -0.453, CCN1CCN(C(=O)N[C@@H](C(=O)N[C@@H]2C(=O)N3[C@@H]2SC(C)(C)[C@@H]3C(=O)O)c2ccccc2)C(=O)C1=O -0.465, Cc1ncc([N+](=O)[O-])n1CCO -0.491

From PubChem BioAssay
